D3 ag: activates the human D3 dopamine receptor | P35462 | D3R DiscoveRx beta-arrestin cells, luminescence, 90 min | max activation, % | hit rate 0.58% among 410,000; in the data active means max activation above about 30%
Target sequence (P35462 whole entry, looked up): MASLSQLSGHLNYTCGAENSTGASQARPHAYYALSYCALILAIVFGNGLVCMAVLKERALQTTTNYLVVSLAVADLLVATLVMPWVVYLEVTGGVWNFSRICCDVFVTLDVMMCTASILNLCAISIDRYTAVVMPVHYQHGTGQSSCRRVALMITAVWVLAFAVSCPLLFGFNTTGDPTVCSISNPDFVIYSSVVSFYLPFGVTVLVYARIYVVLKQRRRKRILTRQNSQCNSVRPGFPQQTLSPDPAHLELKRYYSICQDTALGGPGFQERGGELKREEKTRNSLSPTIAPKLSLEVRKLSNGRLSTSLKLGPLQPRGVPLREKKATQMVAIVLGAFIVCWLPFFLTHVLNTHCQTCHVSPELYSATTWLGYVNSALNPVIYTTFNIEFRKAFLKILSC
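Agonist-mode cell screen: cells plated at 1500/well and incubated overnight at 37 °C, then exposed to library compounds for 90 min at 37 °C. Detection reagent was added for 30–60 min at room temperature, and luminescence was read.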
D3 antag: D3 dopamine receptor (human) antagonism | D3R cells, DiscoveRx beta-arrestin luminescence, antagonist mode; stronger effect = lower value | max response, negative = inhibition, % | hit rate 2.5% among 360,000 | AID 652054; in the data active means max response below about -50%; inconclusive means no clear call, values can overlap the other calls
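Cells plated overnight at 1500 cells/well, then exposed to library compounds with dopamine controls for 90 minutes at 37 degrees C. DiscoveRx reagent added for 30–60 minutes at room temperature; luminescence read, quantitative HTS format.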
D1 potentiator: potentiators of human D1 dopamine receptor | P21728 | HEK293 TREx D1 cells, calcium flux, dopamine EC20 potentiation | potentiation, % at 10 µM | hit rate 0.036% among 360,000 | AID 504651; in the data active means potentiation above about 30%
D1 ag: activates the human D1 dopamine receptor; P21728; HEK293 T-REx D1 cells, calcium flux, agonist mode; activation, % at 2 µM; hit rate 1% among 360,000; in the data active means activation above about 30%
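Agonism was scored from calcium flux recorded over 180 s (1 read/s) after pintool compound addition, following a 10-cycle baseline. Cells were inducible force-coupled HEK293 TREx D1, plated overnight at 30 C and loaded with no-wash calcium dye.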
D1 antagonist: human D1 dopamine receptor antagonism; HEK293 TREx D1 cells, calcium flux, dopamine EC80; stronger effect = lower value; P21728; AID 504652; activity change, negative = inhibition, % at 10 µM; hit rate 3.2% among 360,000; in the data active means activity change below about -30%
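Tetracycline-induced HEK293 T-REx cells with force-coupled D1 receptor were loaded with a no-wash calcium dye. Compound was added after a 10 s baseline and read kinetically for 180 s; EC80 dopamine was then added and calcium flux followed another 180 s.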
Of the large screens only hits and unclear results are named; the others gave an inactive call. Rows were chosen to be rich in hits. Some 6% of all compounds tested hit in one or more screens of this group.

Cc1ccc(-c2nn(CC(=O)NC3CCCC3)c3c2cnc2ccc(F)cc23)cc1C	none (no result: D3 antag)
CC(=O)c1ccc(OCC(O)CN2CCN(c3ccccn3)CC2)cc1 (stereo not given)	D3 ag 56, D3 antag -55, D1 antagonist -60
COc1ccc(CC(=O)OCC(=O)NCc2ccccc2Cl)cc1OC	none
COc1ccc(CN2CCN(C3CCSCC3)CC2CCO)c(C)c1C (stereo not given)	D3 antag -64
CN(CC(=O)NCC1COc2ccccc2O1)S(=O)(=O)c1ccc(Cl)cc1 (stereo not given)	none (no result: D1 potentiator, D1 ag, D1 antagonist)
Cn1c(=O)n(Cc2ccccc2)c2ccccc21	none
C[C@H]1C[C@@H]2[C@H]([C@@H](O)C[C@@]3(C)[C@H]2CC[C@]3(O)C(=O)COC(=O)CCC(=O)O)[C@@]2(C)C=CC(=O)C=C12	none (no result: D3 antag, D1 potentiator, D1 ag, D1 antagonist)
C[C@@H]1CN([C@@H](C)CO)S(=O)(=O)c2ccc(/C=C/c3ccccc3)cc2O[C@@H]1CN(C)Cc1ccc(C(=O)O)cc1	D3 ag 38 (no result: D1 potentiator, D1 ag, D1 antagonist)
CC(C)(C)C(=O)NC(=S)NNC(=O)c1ccc(Cl)cc1Cl	D1 ag 397.1
O=C(CSC1=Nc2ccccc2C2CC=NN12)Nc1ccc2c(c1)OCO2 (stereo not given)	D3 antag -50.2
CC(=O)Nc1c(O)c2cccc3c2n(c1=O)CCC3	none (no result: D1 potentiator, D1 ag, D1 antagonist)
Cc1oc(C)c2c(=O)ccc3c(c12)OC(N)=C(C#N)C3c1ccc(F)cc1 (stereo not given)	D1 ag 37
CN(C)CCCN1c2ccc(O)cc2Sc2ccc(Cl)cc21	D3 antag -110 (no result: D1 potentiator, D1 ag, D1 antagonist)
CC(C)N(C(=O)[C@H]1C[C@H](CC(=O)NCCCn2ccnc2)C(=O)N2CCc3c([nH]c4ccc(Cl)cc34)[C@]12C)C(C)C	D3 antag inconclusive (no result: D1 potentiator, D1 ag, D1 antagonist)
CCC(=O)N1N=C(c2ccc(NS(=O)(=O)c3ccc(C)cc3)cc2)CC1c1ccco1 (stereo not given)	none (no result: D1 potentiator, D1 ag, D1 antagonist)
CCc1n[nH]c(=S)n1/N=C/c1ccc(-c2ccc(Br)cc2)o1	D3 antag -146 (no result: D1 potentiator, D1 ag, D1 antagonist)
O=C(NCCCN1CCc2ccccc2C1)Nc1ccc(Cl)cc1	D3 antag -91.5
O=[N+]([O-])c1ccc(-c2c(-c3ccccc3)ncc3cc(F)ccc23)cc1	none (no result: D1 antagonist)
CCN(CC)Cc1c(C(=O)N/N=C(\C)c2ccncc2)nnn1-c1nonc1N	none
COc1ccc(N2CCN(C(=O)CN3C(=O)NC4(CCCCCC4)C3=O)CC2)cc1	none (no result: D1 potentiator)
COc1cc2c(cc1OC)C1O[C@](CCCCN3C(=O)c4ccccc4C3=O)(C2)Oc2c1c(=O)oc1ccc(F)cc21	none (no result: D3 ag, D3 antag)
COc1cc(C(CC(=O)N2CCN(c3ccccc3)CC2)c2c(OC)cc(OC)c3ccc(=O)oc23)cc(OC)c1OC (stereo not given)	D1 antagonist -42.4
CCCCc1nc2ccccc2c(N)c1CCC (tested in a mixture with another compound)	D1 ag 50, D1 antagonist -47
COc1ccccc1NS(=O)(=O)c1ccc(NC(=O)N2CCCCC2)cc1	D1 antagonist -46
CCC(CC)C(=O)N(C)c1c(C)nc2c(OCc3cccc(Cl)c3)cccn12	D3 antag -62 (no result: D1 potentiator, D1 ag, D1 antagonist)
CC(CC(=O)N1CCN(S(=O)(=O)c2ccc(Cl)cc2)CC1)n1cncn1 (stereo not given)	none
CN1CCc2c(c3ccccc3n2C)C1	D3 antag -73
COc1ccc(OC(=O)c2nc(SCc3ccc(C)cc3)ncc2Cl)cc1	none (no result: D3 antag)
CC1CC(=O)Nc2ccccc2N1C(=O)CSc1ccc2ccccc2n1 (stereo not given)	none (no result: D1 potentiator, D1 ag, D1 antagonist)
C[C@@H](NC(=O)[C@@H]1Cc2ccccc2CN1C(=O)OC(C)(C)C)C(=O)NC1CCCC1	D1 antagonist -40
COC(=O)Nc1cc([N+](=O)[O-])ccc1OC	none
Cc1cc(N2CCN(c3ccccc3)CC2)nc(NCc2ccccc2)n1	D1 antagonist -50
CCn1c(NC(=O)C2CCCCC2)nc2ccccc21	none
Cc1ccc(/C=N/NC(=O)c2ccoc2C)o1	none
CCOC(=O)C1CCCN(S(=O)(=O)c2ccc3[nH]c(=O)oc3c2)C1 (stereo not given)	D1 antagonist -40.9 (no result: D3 antag)
O=C(NCCc1csc(-c2ccccc2)n1)c1cccs1	D1 antagonist -59.6
Cc1cc(N)n(-c2ncnc3scc(-c4ccc(Cl)cc4)c23)n1	none
Cc1ccc(C2CC(c3ccco3)=NN2S(C)(=O)=O)cc1 (stereo not given)	D1 antagonist -35
COc1cc(NC(=O)c2oc3c(c2C)-c2nn(Cc4cccc(Cl)c4)cc2CC3)cc(OC)c1	D1 antagonist -31 (no result: D3 antag)
CN(C(=O)c1cccc(NC(=O)Cc2ccc(NC(=O)C3CCCN(S(=O)(=O)c4cccc([N+](=O)[O-])c4)C3)cc2)c1)C1CCC1 (stereo not given)	none (no result: D1 potentiator, D1 ag, D1 antagonist)
O=C(CCCCl)Oc1ccc2cc(-c3ccc4ccccc4n3)c(=O)oc2c1	D1 ag 51
COc1ccccc1-c1nnc(SC/C(O)=C(\C#N)c2nc3ccccc3[nH]2)n1C1CCCCC1	D1 antagonist -34.3
Cc1cc(NC(=O)c2ccc(Cl)cc2)c(C)cc1O	none
COc1ccc(/C(N)=N/OC(=O)CCc2ccccc2)cc1OC	D1 antagonist -31
Cc1ccc(CN(Cc2ccccc2)C(=S)Nc2ccccc2C)o1	none
CCOC(=O)C1=CCN(S(=O)(=O)c2ccccc2Br)C1c1ccccc1 (stereo not given)	none (no result: D1 potentiator, D1 ag, D1 antagonist)
CCCN1CCN(S(=O)(=O)c2ccc(-n3cnnn3)cc2)CC1	none
COc1cc(OC)c(OC)cc1CNC(=O)c1ccc(COc2ccccc2)cc1	D3 ag 31
COCCN(CCOC)Cc1c(O)ccc2c1O/C(=C\c1ccc(C)o1)C2=O	none
CCN1/C(=C/c2ccc3ccccc3[n+]2CC)C=Cc2ccccc21	D3 antag -52.5
O=C(COc1ccc2ccccc2c1)NNC(=O)Cc1ccccc1	none
CC1CCc2c(sc(NC(=O)CSc3ncnc4c3cnn4-c3ccccc3Cl)c2C#N)C1 (stereo not given)	D1 antagonist -39
CCCc1ccc(Oc2cn[nH]c2-c2ccc(O)c(C)c2O)cc1	D1 ag 33
COc1ccc(CNC(=O)C(C)n2ccc3cc(S(=O)(=O)N4CCCCCC4)ccc32)cc1 (stereo not given)	none
COc1cc(C)ccc1OCCOCCOc1ccc([N+](=O)[O-])cc1	D1 ag 31
CC1(C)CC(=O)C2=C(C1)Nc1ccccc1NC2	D1 antagonist -50.6
Cn1c(=O)c(=O)n(C)c2cc(S(=O)(=O)CCC(=O)Nc3ccc(F)cc3)ccc21	none
C=CCNC(=O)COC(=O)c1ccc(Cl)c(S(N)(=O)=O)c1	D3 antag inconclusive, D1 antagonist -37.1
CC1CN(c2ncnc3c2c(-c2ccccc2)cn3-c2ccc(F)cc2)CC(C)O1 (stereo not given)	D3 antag -92
CCC(=O)Oc1ccc2c(c1)O/C(=C\c1ccco1)C2=O	D1 ag 43
O=C1CCN(Cc2ccccc2)C=C1c1ccc(Cl)cc1	none (no result: D1 potentiator, D1 ag, D1 antagonist)

Compound activity from PubChem BioAssay.
